Bioassay records: PubChem, several laboratories
CCHF vOTU inh: blocks the CCHF virus ovarian tumor domain protease; inhibition, % at 11.5 µM; CCHFV vOTU protease, Pep-AMC fluorescence; 370,000 compounds, 0.55% hits; in the data active = inhibition above about 30%
DUSP3 inh: DUSP3 (human) phosphatase inhibition; recombinant VHR phosphatase, pNPP absorbance; inhibition, % at 13.3 µM; 290,000 compounds, 0.52% hits; in the data active = inhibition above about 50%
Target sequence (P51452 whole entry, looked up): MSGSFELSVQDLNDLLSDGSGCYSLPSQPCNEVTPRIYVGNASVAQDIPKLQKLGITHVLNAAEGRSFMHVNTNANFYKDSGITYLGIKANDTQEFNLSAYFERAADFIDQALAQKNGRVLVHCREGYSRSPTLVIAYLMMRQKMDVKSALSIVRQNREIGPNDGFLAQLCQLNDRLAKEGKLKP
SARS 3CLpro inh-1: SARS-CoV 3CLpro protease inhibition. P0C6X7. recombinant SARS-CoV 3CLpro, quenched FRET peptide cleavage. inhibition, % at 6 µM. 290,000 compounds, 0.14% hits. AID 1706; in the data active = inhibition above about 12%
TcdB inh: inhibitors of Clostridioides difficile toxin B glycohydrolase; TcdB glycohydrolase enzymatic assay, plate reader; inhibition, % at 9.99 µM; 350,000 compounds, 0.24% hits; AID 652162; in the data active = inhibition above about 10%
BH1578 lux ind: induces V. cholerae light production without autoinducers; V. cholerae BH1578 lux reporter, luminescence, 6 h; activation, % at 18.7 µM; 350,000 compounds, 0.16% hits; in the data active = activation mostly above about 9.7%, no sharp cut-off
PriA SSB inh: inhibitors of Klebsiella pneumoniae PriA binding to SSB C-terminal tail; AlphaScreen SSBct-PriA binding, biotinylated peptide; inhibition, % at 33 µM; 430,000 compounds, 0.6% hits; AID 1272365; in the data active = inhibition mostly above about 37%, no sharp cut-off; inactive = mostly below about 20%
SARS 3CLpro inh-2: SARS 3CLpro inhibition, confirmation assay; shares compounds with SARS 3CLpro inh-1; QFRET protease activity assay; inhibition, % at 6 µM; 380 compounds, 36% hits; AID 1879; in the data active = inhibition above about 13%
Numbers stand for hits; - = inactive; . = no result given. This is a sample that favours compounds with a hit; in the whole collection about 1.3% have one here.

SMILES	CCHF vOTU inh	DUSP3 inh	SARS 3CLpro inh-1	TcdB inh	BH1578 lux ind	PriA SSB inh	SARS 3CLpro inh-2
O=C(NCCc1csc(-n2cccn2)n1)c1ccc(-n2cccc2)cc1	.	.	.	.	.	-	.
COc1ccc(C(=O)/C=C/c2cccc(OCc3ccccc3)c2)cc1CSCC(=O)O	-	-	-	-	-	-	.
Cc1ccc(C(=O)CSc2nnc(CNc3ccc(C)cc3C)n2Cc2ccco2)cc1	-	-	13	.	-	-	-
O=C(CCl)N(CCc1ccccc1)CCc1ccccc1	-	-	16	-	-	-	24
O=Nc1ccc(NOC(=O)c2ccccc2Br)cc1	-	-	-	.	-	-	.
CCOc1ccc(CN(C)C(=O)CCNC(=O)c2ccco2)cc1	-	.	.	-	-	-	.
CCc1nnc(NS(=O)(=O)c2ccc(NC(=O)/C=C/c3ccc(F)cc3)cc2)s1	-	-	13	-	-	-	-
Cc1cc(C(=O)CCl)c(C)n1-c1cccc([N+](=O)[O-])c1	-	-	20	-	-	-	60
CC(c1ccccn1)C(C)(O)C(C)c1ccccn1 (stereo unspecified)	-	.	.	-	-	-	.
Cc1cccc(N2C(N)=C(C#N)C(C#N)(C#N)C2c2ccccc2)c1 (stereo unspecified)	-	-	14	.	-	-	-
O=C(O)c1ccc(N2N=C(c3ccccc3)CC2c2ccccc2)cc1 (stereo unspecified)	-	-	13	-	-	-	-
O=C(O)/C(=C\c1cccc(OCc2ccccc2)c1)c1ccc(F)cc1	-	-	16	-	-	-	-
O=C(NC(NC(=S)Nc1cccc(Cl)c1)C(Cl)(Cl)Cl)OCc1ccccc1 (stereo unspecified)	-	-	13	.	-	-	-
c1coc(-c2cnc3ccccc3n2)c1	-	.	.	-	-	.	.
CCOc1ccc2c(c1)C(=O)C(=O)N2CC1COc2ccccc2O1 (stereo unspecified)	-	-	58	-	-	-	60
COc1ccc2c(c1)C(=O)C(=O)N2CC1COc2ccccc2O1 (stereo unspecified)	-	-	35	-	-	-	40
CC(C)(C)c1ccc(C(=O)Nc2ccc(S(=O)(=O)Nc3cnc4ccccc4n3)cc2)cc1	-	.	14	-	-	-	-
Cc1ccc(-c2nn(-c3ccccc3)cc2NC(=O)CCl)cc1	-	-	14	-	-	-	13
O=C(NCc1ccco1)C(c1ccco1)N(C(=O)Cn1nnc2ccccc21)c1ccc2c(c1)CCC2 (stereo unspecified)	-	.	15	.	-	-	26
Cc1oncc1C(=O)Nc1ccc(CC(=O)NCC(F)(F)F)cc1	.	.	.	.	.	-	.
COc1ncccc1C(=O)N1CCN(c2cc(-n3cncn3)ncn2)CC1	.	.	.	.	.	-	.
O=C(CSc1ncc(-c2ccc(F)cc2)n1Cc1ccco1)Nc1ccc2c(c1)OCO2	-	-	-	.	-	-	.
CCCN1CCCc2cc(CCNC(=O)C(=O)Nc3cc(C)ccc3C)ccc21	.	.	.	.	.	-	.
O=C(Cc1c[nH]c2ccccc12)Nc1cc(N2CCN(c3ccccc3)CC2)ncn1	.	.	.	.	.	-	.
O=C(c1ccccc1)N1CCCc2ccc(NS(=O)(=O)c3cccc4cccnc34)cc21	.	.	.	.	.	-	.
SMILES	CCHF vOTU inh	DUSP3 inh	SARS 3CLpro inh-1	TcdB inh	BH1578 lux ind	PriA SSB inh	SARS 3CLpro inh-2
CSc1ccccc1C(=O)N1CCCCC(c2ccc(F)cc2)C1 (stereo unspecified)	.	.	.	.	.	-	.
O=c1[nH]c(=O)n(-c2ccccc2F)c(O)c1/C=C1\C=Nc2ccccc21	-	-	29	-	-	.	38
Cn1cc(C(=O)N2CCOCC2)cc(NC(=O)c2c(F)cccc2Cl)c1=O	.	.	.	.	.	-	.
Cc1ccc(C2CC(c3cccs3)=NN2C(=O)CCl)cc1 (stereo unspecified)	-	-	55	-	-	-	70
COc1cccc(-c2nc(CSc3n[nH]c(=O)c4cc(-c5ccco5)nn34)c(C)o2)c1OC	.	.	.	.	.	-	.
O=c1[nH]c(Nc2ccccn2)cc2ccccc12	-	.	.	-	-	-	.
COc1cc(CNCCc2c[nH]c3ccccc23)cc(OC)c1	-	-	71	-	-	-	-
CCCOc1ccc(-c2csc(NC(=O)C3CCCCN3S(C)(=O)=O)n2)cc1 (stereo unspecified)	.	.	.	.	.	-	.
O=C(CCNC(=O)Cn1cnc2ccccc2c1=O)NCC1CCCO1 (stereo unspecified)	-	-	17	-	-	-	-
